# Results from the supplement of paper PMC7156485.
# ± gives the standard deviation of the averaged measurements.
# System: TDF
# Assay: cell number relative to DMSO (% of DMSO); higher = more cells (less growth inhibition / toxicity)
# Details: concentration: 10 µM; 24 h
# In short: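 Cells were seeded at 800 per well in 384-well plates with RPMI containing 10% FBS; both HCC1569 and TDF lines were used. Compounds were added at 10 µM for 24 h at 37 °C, in triplicate, before fixation in 3.7% formaldehyde and staining with a rabbit anti-H1.0 antibody, an AlexaFluor 647 secondary and DAPI. H1.0 nuclear intensity or cell number is reported as percent of the plate control using the median of replicates, and HCC1569 values were smoothed for positional effects.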
# 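Further: TDF denotes transformed human dermal fibroblasts of mesenchymal origin.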
row,Structure (SMILES),cell number
1,CCCCCC(O)C=CC1C=CC(=O)C1CC=CCCCC(=O)O (stereo unspecified) [Prostaglandin A2],110
2,CNNCc1ccc(C(=O)NC(C)C)cc1 [Procarbazine],106
3,COc1cccc(-c2cn(-c3ccc(CCN4CCC(O)CC4)cc3)c3ncnc(N)c23)c1,53.9
4,CC(C)C(CO)Nc1nc(Nc2ccc(C(=O)O)c(Cl)c2)c2ncn(C(C)C)c2n1 (stereo unspecified) [Purvalanol B],110
5,COC(=O)C1=C(C)NC(C)=C([N+](=O)[O-])C1c1ccccc1C(F)(F)F (racemic),103
6,Cl.Nc1nc2ccc(OC(F)(F)F)cc2s1 [Riluzole.HCl],89.9
7,COc1ccc2cc3[n+](cc2c1OC)CCc1cc2c(cc1-3)OCO2.Cl,77.9
8,COc1ccc(Cl)cc1NC(=O)Nc1cc(C)nc2ccccc12 [N-(5-Chloro-2-methoxyphenyl)-N'-(2-methyl-4-quinolinyl)urea],103
9,"C=C1CCC(O)CC1=CC=C1CCCC2(C)C1CCC2C(C)CCC(O)C(C)(C)O [24(R),25-Dihydroxyvitamin D3]",98.9
10,O=c1oc2c(O)c(O)cc3c(=O)oc4c(O)c(O)cc1c4c23 [Ellagic acid],106
11,COc1cc2nc(N(C)CCCNC(=O)C3CCCO3)nc(N)c2cc1OC (stereo unspecified) [Alfuzosin],96.5
12,CC(=O)NCCc1ccc(O)c(O)c1 [N-Acetyldopamine monohydrate],111
13,COC(=O)C1C(O)CCC2CN3CCc4c([nH]c5ccccc45)C3CC21.Cl (stereo unspecified) [Yohimbine hydrochloride],113
14,Cl.NC(N)=NC(=O)Cc1c(Cl)cccc1Cl [Guanfacine.HCl],82.4
15,COC(=O)[C@@H](N)CSCC=C(C)CCC=C(C)CCC=C(C)C [S-Farnesyl-L-cysteine methylester],94.7
16,CCCCCCCCCCCC=CCCCCCC(=O)O [7(Z)-Nonadecenoic acid],104
17,CCOC(=O)CN1C(=O)c2ccc3c4c(ccc(c24)C1=O)C(=O)N(CC(=O)OCC)C3=O,105
18,NS(=O)(=O)c1cc(C(=O)O)c(NCc2ccco2)cc1Cl [Furosemide],110 ± 1.9

row,Structure (SMILES),cell number
1,COc1cc(C2CC(=O)c3c(O)cc(O)cc3O2)ccc1O (stereo unspecified) [Homoeriodictyol],99.7
2,COc1cc2c(N3CCN(C(=O)Nc4ccc(OC(C)C)cc4)CC3)ncnc2cc1OCCCN1CCCCC1 [Tandutinib],100
3,CN(C)CCCOC1C(C(O)CO)OC2OC(C)(C)OC21.Cl (stereo unspecified) [Amiprilose hydrochloride],106
4,Cc1cc(C(=O)Nc2cccc(C(=O)Nc3cccc(C(F)(F)F)c3)c2)on1,104
5,CCOc1ccc2ccc(=O)oc2c1 [7-ethoxy-2H-chromen-2-one],108
6,N#Cc1c(N(CC(=O)[O-])CC(=O)[O-])sc(C(=O)[O-])c1CC(=O)[O-].[Sr+2].[Sr+2],109
7,C=C1C(=O)OC2C1CCC(C)=CCCC1(C)OC21 (stereo unspecified) [Parthenolide],50.3 ± 3.6
8,CN(C)[C@@H]1CCc2[nH]c3ccc(NC(=O)c4ccc(F)cc4)cc3c2C1.Cl,90.8
9,COc1cccc2c1C(=O)c1c(O)c3c(c(O)c1C2=O)CC(O)(C(C)=O)CC3OC1CC(N)C(O)C(C)O1 (stereo unspecified) [Daunorubicin],8.2 ± 1.4
10,NC/C=C\C(=O)O [cis-4-Aminocrotonic acid],100
11,COC(=O)N=NC=C1C=[N+]([O-])c2ccccc2N1O [Carbadox],101
12,COCCOC(=O)C1=C(C)NC(C)=C(C(=O)OC(C)C)C1c1cccc([N+](=O)[O-])c1 (stereo unspecified) [Nimodipine],106 ± 3.4
13,COc1ccc(C2(C#N)CCC(C(=O)O)CC2)cc1OC1CCCC1 (stereo unspecified),99.6
14,CCCCCCCCCCCCCCC(C(=O)O)=C(C)C(=O)O [Chaetomellic acid A],93.6
15,C[N+](C)(C)C(Cc1c[nH]c(=S)[nH]1)C(=O)[O-] (stereo unspecified) [Ergothioneine],103
16,CCc1[nH]c(-c2ccc(OC)cc2)nc1-c1ccncc1,99.6
17,N#Cc1cc2nc([O-])c([O-])nc2cc1[N+](=O)[O-].[Na+].[Na+] [CNQX disodium],101
18,CCC(=O)N1CCN(C(=O)c2ccccc2)CC1,111
